Source: PubChem BioAssay
Shown are actives, neighbours in structure and some others; about 3.6% of the full set was active somewhere.
KDM4E inh: qHTS Assay for Inhibitors of Human Jumonji Domain Containing 2E (JMJD2E). Lysine-specific demethylase 4E (Homo sapiens), B2RXH2. JMJD2E catalytic domain, FDH-coupled NADH fluorescence (FDH is formaldehyde dehydrogenase). Potency, µM (series often up to 57.1 µM), without a hit: at the highest dose activity change, negative = inhibition, actives largely listed as inhibitors. actives 1.6% (n = 230,000). AID 2147, 2009; active = well fitted inhibition curve with a large enough effect, not every such curve was filed as active; inconclusive = small, poorly fitted or top-dose-only effect, or another doubt; inactive = no such curve, though single readings can be large or run the other way;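 note: 0% = wells with enzyme and -100% = buffer wells without enzyme; nearly all actives have a fitted effect of over 50% in size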
Sfp PPTase inh: qHTS Assay for Inhibitors of Bacillus subtilis Sfp phosphopantetheinyl transferase (PPTase); AID 1490, 2009; 4'-phosphopantetheinyl transferase ffp (Bacillus subtilis), Q9F4F7; Potency, µM, for the others: largest response in the series, negative = inhibition, actives largely listed as inhibitors; Biochemical Sfp PPTase activity, qHTS; actives 3.5% (n = 310,000);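 note: the enzyme is Sfp with the accession as filed and its product quenches rhodamine fluorescence; 0% = enzyme reaction without inhibitor and -100% = no enzyme wells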
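Compounds were incubated with enzyme (final 15 nM) for 15 min at room temperature before substrate addition started the reaction. Fluorescence at 525 nm excitation, 598 nm emission was recorded immediately and after 30 minutes.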
NPSR antag: qHTS Assay for Antagonists of the Neuropeptide S Receptor: cAMP Signal Transduction | Q6W5P4 | CHO-NPSR cells, cAMP TR-FRET, antagonist mode | Potency, µM (top dose mostly 38.3 µM), for the others: top-dose activity change, negative = inhibition, actives largely listed as inhibitors | actives 1% (n = 220,000); note: % is set by controls: 0 for no effect and ±100 for the full control effect; nearly all actives have a fitted effect of over 50% in size
GCN5L2 inh: qHTS Assay for Inhibitors of GCN5L2 | GCN5L2 HAT assay, ThioGlo1 CoA-SH fluorescence | Potency, µM (titrated, usually from 58.9 µM), inactives show top-dose activity change, negative = inhibition, usual class: inhibitors | actives 0.21% (n = 390,000) | Histone acetyltransferase KAT2A (Homo sapiens), Q92830 | AID 504327, 2011; note: % is set by controls: 0 for no effect and ±100 for the full control effect
Target sequence (Q92830 whole entry, looked up): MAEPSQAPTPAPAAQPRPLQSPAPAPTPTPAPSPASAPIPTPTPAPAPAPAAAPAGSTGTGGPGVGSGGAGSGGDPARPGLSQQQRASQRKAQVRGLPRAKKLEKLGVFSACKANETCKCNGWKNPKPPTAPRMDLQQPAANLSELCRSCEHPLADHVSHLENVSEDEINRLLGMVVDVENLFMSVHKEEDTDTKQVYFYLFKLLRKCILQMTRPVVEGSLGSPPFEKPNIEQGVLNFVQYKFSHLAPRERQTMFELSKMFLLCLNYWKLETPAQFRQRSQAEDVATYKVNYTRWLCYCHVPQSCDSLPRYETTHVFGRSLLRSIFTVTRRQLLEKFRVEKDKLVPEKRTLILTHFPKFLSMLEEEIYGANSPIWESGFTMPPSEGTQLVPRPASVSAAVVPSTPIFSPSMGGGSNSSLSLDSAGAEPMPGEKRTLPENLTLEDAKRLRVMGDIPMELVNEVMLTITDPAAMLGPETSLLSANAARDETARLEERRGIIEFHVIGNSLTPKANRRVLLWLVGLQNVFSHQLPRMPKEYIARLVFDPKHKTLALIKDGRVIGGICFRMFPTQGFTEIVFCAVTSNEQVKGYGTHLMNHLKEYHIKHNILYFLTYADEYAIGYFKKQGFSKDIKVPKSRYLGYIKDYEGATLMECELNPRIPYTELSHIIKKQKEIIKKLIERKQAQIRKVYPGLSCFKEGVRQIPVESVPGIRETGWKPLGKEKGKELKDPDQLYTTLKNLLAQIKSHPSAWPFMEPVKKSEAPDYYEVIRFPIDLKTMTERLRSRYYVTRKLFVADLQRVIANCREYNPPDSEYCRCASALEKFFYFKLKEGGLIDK
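Enzyme at 20nM final was mixed with library compounds for 15 min at room temperature. Peptide H3(1-25) at 75uM, acetyl-CoA at 70uM and ThioGlo1 at 50uM were then added. Plates were read immediately and after 20 min (Ex340nm/Em540nm).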
IMPase Li inh: qHTS Assay for Identifying the Cell-Membrane Permeable IMPase Inhibitors: Potentiation with Lithium | actives 0.35% (n = 210,000) | CHO-M1 cells, IP1 TR-FRET (IP-One), carbachol + lithium | Potency, µM (series often up to 59.4 µM), inactives show at the highest dose activity, negative = IMPase inhibition, usual class: inhibitors;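 note: IP1 builds up when IMPase is blocked and the TR-FRET signal falls; plate controls were basal vehicle for no effect and high inhibitor control for full effect; nearly all actives have a fitted effect of over 50% in size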
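CHO cells stably expressing M1 receptor (2000/well) were cultured 16–30 h, then exposed to compounds with a small lithium addition for 30 min at 37C. IP1 was measured by TR-FRET competition; AC50 from Hill fits.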
Epigenetic reg: Quantitative High-Throughput Screen for Regulators of Epigenetic Control | murine LDR cells, GFP reporter derepression, 30 h | Potency, µM (top dose mostly 53.9 µM), inactives show at the highest dose GFP activation, hits mostly activators | actives 0.2% (n = 280,000); note: % of control where 0% means no effect; nearly all actives have a fitted effect of over 60% in size
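GFP-positive cell count by laser-scanning cytometry (objects 20–120 um) after 30 h, 37 C compound exposure of murine LDR cells; reporter is CMV-GFP integrated at a silenced locus, inducible by HDAC or DNMT inhibitors.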
Numbers without * were called inactive; ? = inconclusive; nt = no result shown; ! = a repeat was not active; [ ] = another dose, or the depositor's remark. Unless noted, calls come from the whole dose curve; as a rule, active = well fitted curve in the direction sought with a large enough effect; inconclusive = small, poorly fitted or top-dose-only effect, or another doubt; inactive = no such curve, though single readings can be large; an effect the other way counts as inactive or inconclusive. Potency is the fitted concentration of half-maximal effect.

SMILES	KDM4E inh	Sfp PPTase inh	NPSR antag	GCN5L2 inh	IMPase Li inh	Epigenetic reg
COc1ccc(/C(C)=N/N=C(\C)c2ccc(OC)cc2OC)c(OC)c1	1%	3%	4%	-4%	-3%	1%
CCCCNc1cc(NC2CCCCC2)c2c3c(onc13)-c1ccccc1C2=O	nt	nt	nt	-5%	nt	0%
COc1ccc(-c2nn(-c3ccccc3)cc2/C=C/C(=O)OCC(=O)Nc2ccccc2C#N)cc1	1%	14%	-8%	19%	-7%	1%
COCc1cc(=O)[nH]c(=S)[nH]1	8%	13µM*	12%	2%	-3%	-3%
CCCCNc1nc(C)nc2c1nc(-c1ccccc1)n2CC1CCN(C)CC1	?	12%	nt	nt	-7%	9%
CCOC(=O)c1cc2c(=O)n3ccccc3nc2n(Cc2ccco2)c1=NC(=O)c1ccccc1OC	?	35µM*	-22%	-5%	-5%	-1%
CCOc1ccc(-n2c(=O)c3c4c(sc3n(CC(=O)NC(C)CC)c2=O)CCC4)cc1 (stereo unspecified)	nt	nt	nt	-4%	nt	-2%
O=C(N/N=C/c1c(O)ccc2ccccc12)c1cccc(C(F)(F)F)c1	25µM*	12%	-10%	-22%	3%	-1%
CCCCNC(=O)CC1Nc2cc(C)c(C)cc2NC1=O (stereo unspecified)	nt	nt	nt	1%	nt	1%
CC[C@H](C)[C@H](NC(=O)[C@H](Cc1ccc(O)cc1)NC(=O)[C@H](Cc1cnc[nH]1)NC(=O)[C@H](CCCNC(=N)N)NC(=O)[C@H](CC(C)C)NC(=O)[C@H](C)NC(=O)[C@H](CO)NC(=O)[C@H](Cc1ccc(O)cc1)NC(=O)[C@H](Cc1ccc(O)cc1)NC(=O)[C@H](CCCNC(=N)N)NC(=O)[C@H](C)NC(=O)[C@H](CCSC)NC(=O)[C@H](CC(=O)O)NC(=O)[C@H](CCC(=O)O)NC(=O)[C@H](C)NC(=O)[C@@H]1CCCN1C(=O)[C@H](C)NC(=O)[C@H](CC(=O)O)NC(=O)[C@H](CCC(=O)O)NC(=O)CNC(=O)[C@@H]1CCCN1C(=O)[C@H](CC(N)=O)NC(=O)[C@H](CC(=O)O)NC(=O)[C@@H]1CCCN1C(=O)[C@H](CCCCN)NC(=O)[C@H](CO)NC(=O)[C@@H]1CCCN1C(=O)[C@@H](N)Cc1ccc(O)cc1)C(=O)N[C@@H](CC(N)=O)C(=O)N[C@@H](CC(C)C)C(=O)N[C@@H](CC(C)C)C(=O)N[C@H](C(=O)N[C@@H](CCCNC(=N)N)C(=O)N1CCC[C@H]1C(=O)N[C@@H](CCCNC(=N)N)C(=O)N[C@@H](Cc1ccc(O)cc1)C(N)=O)[C@@H](C)O	nt	-21%	nt	-16%	nt	nt
O=C(Cl)c1cccc([N+](=O)[O-])c1	nt	nt	nt	nt	10%	nt
CCOC(=O)c1sc2nc(N3CCOCC3)c3c(c2c1N)CCC3	?	?	-14%[46.1 µM]	?	-7%[38.3 µM]	1%
Oc1cccc(C(=S)N2CCC(Cc3ccccc3)CC2)c1	nt	35µM*	nt	-12%	nt	nt
COC(=O)c1c(NC(=O)c2ccccc2N(C)S(=O)(=O)c2ccccc2)sc2c1CCCC2	-6%	-1%	-22%[46.1 µM]	-3%	6%	1%
COc1ccc(CC(=O)Nc2ncc([N+](=O)[O-])s2)cc1OC	0%	25µM*	17%	4%	6%	0%
CCN1C(=O)[C@@H]2[C@H]3C(=CC[C@@H]2C1=O)C1(OCCCO1)[C@H]1O[C@@H]1[C@H]3O	nt	?	nt	nt	nt	1%[10.1 µM]
CCOc1cccc(NC(=O)CSc2nc(C)c3c(c2C#N)CCCC3)c1	?	13%	5%[46.1 µM]	-2%	4µM*	2%
CCC(c1nnnn1C(C)(C)C)N(Cc1ccco1)Cc1cc2cccc(C)c2[nH]c1=O (stereo unspecified)	-3%	56µM*	?	-11%	24%[38.3 µM]	0%
CCN1CCN(CC(=O)Nc2nc3ccc(OC)cc3s2)CC1	?	89µM*	-23%[46.1 µM]	3%	30%[38.3 µM]	-3%
CN(C)c1ccc(C(=O)/C=C/c2ccccc2)cc1	-6%	-28%	-20%	-9%	8%	0%
NCCCC[C@H](NC(=O)CNC(=O)[C@@H]1CCCN1C(=O)[C@H](Cc1ccc(O)cc1)NC(=O)CN)C(=O)N[C@@H](Cc1ccccc1)C(=O)O	nt	4%	nt	0%	nt	nt
COC(=O)C1=NN(C(=O)c2ccc(Cl)cc2)C(O)(c2ccccc2)C1 (stereo unspecified)	?	3%	-5%[46.1 µM]	1.4µM*	4%[38.3 µM]	3%
CCS(=O)(=O)c1ncc(Cl)c(C(=O)N2CCN(c3cccc(Cl)c3)CC2)n1	nt	nt	nt	-5%	nt	-1%
O=C(Nc1cccc(C(=O)Nc2ccc(S(=O)(=O)O)c3cc(S(=O)(=O)O)cc(S(=O)(=O)O)c23)c1)Nc1cccc(C(=O)Nc2ccc(S(=O)(=O)O)c3cc(S(=O)(=O)O)cc(S(=O)(=O)O)c23)c1	7%	45µM*!	-11%[46.1 µM]	?	-12%	0%
CCOC(=O)c1cc(C)nc(SC)c1C#N	?	79µM*	0%	-14%	nt	1%
CCOC(=O)C1C(=O)NC(SCC(=O)Nc2nccs2)=C(C#N)C1c1ccccc1OCC (stereo unspecified)	-5%	14µM*	2%[46.1 µM]	-27%	3%	-1%
CCOc1ccc(CC(=O)Nc2ccc3nc(N4CCCCC4)cc(C)c3c2)cc1OCC	nt	nt	nt	-8%	nt	?
